Source: PubChem
HEK293 tox – Cytotoxic Profiling in HEK 293 Cell Line of Diverse Libraries Using Quantitative High-Throughput Screening; HEK 293 viability, ATP luminescence (CellTiter-Glo), 48-72 h; Potency, µM (highest dose often 115 µM), inactives show at the top dose activity change, negative = cytotoxicity, hits mostly inhibitors; hit rate 6.6% among 94,000; AID 1345083, 2018; also: % is scaled to controls: 0 for no effect and ±100 for the full control effect; nearly all actives have a fitted effect of over 60% in size
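HEK 293 cells at 250 cells/well were exposed to compounds by pintool transfer for 48 or 72 hr at 37 degree Celsius, 5% CO2. Viability was read as ATP-coupled luminescence with CellTiter-Glo after 10 min at room temperature.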
SNCA viab count – GF-AFC viability counterscreen for inhibitors of alpha-synuclein gene (SNCA) expression; HEK-293-SNCA-luc viability, GF-AFC fluorescence, 24 h; Potency, µM (top dose mostly 57.1 µM), inactives show at the highest dose activity change, negative = cytotoxicity, usual class: cytotoxic; hit rate 0.12% among 150,000; AID 1671193, 2021;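 also: 0% = DMSO-treated cells and -100% = medium-only wells without cells; nearly all actives have a fitted effect of over 30% in size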
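Cytotoxicity counterscreen: after 24 h compound treatment of genome-edited SNCA-luciferase HEK-293 cells, live-cell protease substrate GF-AFC read by fluorescence after 30 min; activity scaled between DMSO (0%) and medium-only (-100%), curves Hill-fitted.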
NIH3T3 tox – Cytotoxic Profiling in NIH 3T3 Cell Line of Diverse Libraries Using Quantitative High-Throughput Screening; NIH 3T3 viability, CellTiter-Glo ATP luminescence, 48-72 h; Potency, µM (titrated, usually from 96.7 µM), for the others: at the top dose activity change, negative = cytotoxicity, actives largely listed as inhibitors; hit rate 4.3% among 94,000; AID 1345082, 2018; also: % is scaled to controls: 0 for no effect and ±100 for the full control effect; nearly all actives have a fitted effect of over 55% in size
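Mouse fibroblast NIH 3T3 cells, 400 per well, received compound via pintool and were incubated for 48 or 72 hr prior to CellTiter-Glo ATP luminescence measurement.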
NPR1 antag – Natriuretic polypeptide receptor (hNpr1) antagonism - Primary qHTS. AID 1347048, 2019. hit rate 1.6% among 76,000. HEK293 hNpr1 GloSensor cGMP, ANP-stimulated luminescence. Atrial natriuretic peptide receptor 1 (Homo sapiens), P16066. Potency, µM (doses to about 46.3 µM), for the others: at the top dose activity change, negative = inhibition, most hits filed as inhibitors; calls by dose curve; also: % is scaled to controls: 0 for no effect and ±100 for the full control effect; nearly all actives have a fitted effect of over 60% in size
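HEK293 cells stably expressing human Npr1 and cGMP GloSensor pGS-40F, loaded 2 h with 2% GloSensor reagent, given compound 30 min at room temperature. Luminescence read before and 20 min after 0.1 nM hNppA.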
FLuc inh-1 – Firefly luciferase inhibition profiling of diverse chemical library using quantitative high-throughput screening; purified P. pyralis luciferase, luminescence, biochemical; Potency, µM (series often up to 115 µM), most hits filed as inhibitors; hit rate 2.5% among 76,000; AID 1347043, 2019; Luciferin 4-monooxygenase (Photinus pyralis), P08659; also: % is scaled to controls: 0 for no effect and ±100 for the full control effect; nearly all actives have a fitted effect of over 65% in size
Target sequence (P08659 whole entry, looked up): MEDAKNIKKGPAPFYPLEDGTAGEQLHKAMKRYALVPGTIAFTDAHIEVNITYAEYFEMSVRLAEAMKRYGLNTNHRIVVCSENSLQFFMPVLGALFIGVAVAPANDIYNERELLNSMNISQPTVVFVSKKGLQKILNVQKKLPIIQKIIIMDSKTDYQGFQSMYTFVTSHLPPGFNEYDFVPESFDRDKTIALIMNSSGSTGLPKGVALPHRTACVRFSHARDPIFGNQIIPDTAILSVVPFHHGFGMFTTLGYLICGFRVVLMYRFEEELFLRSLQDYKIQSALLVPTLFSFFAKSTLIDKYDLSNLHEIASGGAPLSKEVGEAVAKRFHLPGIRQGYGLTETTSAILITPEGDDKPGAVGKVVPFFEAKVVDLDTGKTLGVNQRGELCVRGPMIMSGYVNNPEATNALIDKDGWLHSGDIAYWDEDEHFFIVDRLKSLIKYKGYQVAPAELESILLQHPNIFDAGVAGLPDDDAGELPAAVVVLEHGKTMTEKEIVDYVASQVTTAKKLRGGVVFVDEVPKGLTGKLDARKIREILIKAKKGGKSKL
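Biochemical qHTS: compound (6-point titration) added to 10uM D-luciferin plus 10uM ATP in Tris acetate pH 7.5 buffer with Mg, Tween-20 and BSA, then purified enzyme at 10nM; light output imaged.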
SNCA expr inhib – Primary qHTS assay for inhibitors of alpha-synuclein gene (SNCA) expression. HEK-293 SNCA-luciferase knock-in, luminescence, 24 h. Potency, µM (top dose mostly 57.2 µM), for the others: at the top dose activity change, negative = inhibition, actives largely listed as inhibitors. hit rate 0.17% among 140,000. AID 1671194, 2021;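 also: plate controls were DMSO cells for no effect and cell-free wells for full effect; nearly all actives have a fitted effect of over 45% in size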
FLuc SDR no ATP – Firefly luciferase (FLuc-C-HiBiT) SDR gain of signal screen - without ATP. hit rate 7.8% among 1,300. Potency, µM (doses to about 32.7 µM), for inactives: at the highest dose activation (signal gain), actives largely listed as activators. AID 1963318, 2024. Purified FLuc-C-HiBiT, Nano-Glo HiBiT luminescence, no ATP. shares compounds with FLuc inh-1; also: nearly all actives have a fitted effect of over 55% in size
FLuc SDR ATP – Firefly luciferase (FLuc-C-HiBiT) SDR gain of signal screen - plus ATP; Potency, µM (top dose mostly 32.7 µM), inactives show top-dose activation (gain of signal), usual class: activators; AID 1963319, 2024; shares compounds with FLuc inh-1; purified FLuc-C-HiBiT + ATP, HiBiT complementation luminescence; hit rate 8.7% among 1,300;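 also: signal reports ligand binding via conformational change of the enzyme rather than luciferase catalysis; % of control where 0% means no effect; nearly all actives have a fitted effect of over 55% in size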
FLuc inh-2 – Firefly luciferase (FLuc-C-HiBiT) enzymatic inhibition screen - Functional assay; shares compounds with FLuc inh-1; hit rate 42% among 1,300; purified FLuc-C-HiBiT enzyme, luciferin luminescence; Potency, µM (titrated, usually from 32.7 µM), inactives show at the highest dose activity change, negative = inhibition, actives largely listed as inhibitors; also: % is scaled to controls: 0 for no effect and ±100 for the full control effect; nearly all actives have a fitted effect of over 70% in size
Starred values were filed as active, the others as inactive; i = inactive; u = inconclusive; x = no result given; [ ] = another dose, or the depositor's remark. In the library only some 7.2% were active in any assay of this set; here they are far more common. Unless noted, calls follow the shape of the dose curve; as a rule, active = well fitted curve in the direction sought with a large enough effect; inconclusive = small, poorly fitted or top-dose-only effect, or another doubt; inactive = no such curve, though single readings can be large; an effect the other way counts as inactive or inconclusive. Potency is read from the fitted curve at half-maximal effect.

SMILES	HEK293 tox	SNCA viab count	NIH3T3 tox	NPR1 antag	FLuc inh-1	SNCA expr inhib	FLuc SDR no ATP	FLuc SDR ATP	FLuc inh-2
COc1ccc(NC(=O)C2CCN(C(=O)c3ncn4c3COC(c3ccccc3)C4)CC2)cc1Cl (configuration not stated)	1%	-3%	1%	u	1.3µM*	40%	15%	0.62µM*	0.88µM*
Cc1cccc(-c2ccccc2C=O)c1	-10%[230 µM]	5%[87.6 µM]	3%[174 µM]	x	x	-22%[87.6 µM]	x	x	x
COc1ccc(CNC(=O)c2ccc3c(c2)N=C(C)c2c(C)ccc(C)c2S3)cc1	10µM*	-14%	u	-16%	i	u	13%	8%	2%
Cc1ccc(NC(=O)c2ccc3c(c2)N(C)C2CCCN2C3=O)cc1F (configuration not stated)	u	5%[12.5 µM]	-15%	u	1.3µM*	166%	15%	4.4µM*	8.8µM*
CCn1c(C2CCCN(C(=O)NC(C)C)C2)nn(C)c1=O (configuration not stated)	3%	-3%	-2%	1%	i	18%	x	x	x
Cc1c(NS(C)(=O)=O)cccc1-c1nc2ccccc2s1	x	0%	x	x	x	127%	29%	21%	u
COc1cccc(-c2c(C(=O)NCC3CCCCC3)nc3sccn23)c1	-6%	-3%	u	x	x	u	x	x	x
CC1=C[C@@H](CNC(=O)CCC(=O)O)[C@H](C(C)C)C[C@H]1Cc1nc2ccncc2[nH]1	i	-6%[87.6 µM]	3%[138 µM]	7%[70.6 µM]	i	-11%[87.6 µM]	x	x	x
COc1ccccc1C(=O)Nc1onc2c1CCCC2	x	12%	x	x	x	-64%	14%	u	9.9µM*
Cc1ccc(/C=C/c2nc3ccccc3[nH]2)cc1	x	-6%	x	x	x	-93%	0.39µM*	0.56µM*	0.044µM*
CCNC(=O)N1Cc2[nH]cnc2C[C@H]1c1nc(-c2ccc(F)c(Cl)c2)no1	u	-5%[87.6 µM]	u	-23%[70.6 µM]	i	21%[87.6 µM]	x	x	x
CN1C[C@H](O)C[C@H]1c1nnc2n1CCN(C(=O)CC1CCCC1)CC2	2%	-1%	0%	-2%	i	10%	x	x	x
Nc1ccc2nc(-c3ccc(O)cc3)sc2c1	x	-2%	x	x	x	1.3µM*	3.9µM*	u	0.62µM*
O=C(O)c1ccc(-c2noc(-c3ccc(Cl)cc3)n2)cc1	x	x	x	x	x	x	u	1.4µM*	0.79µM*
CCc1ccc(N2CC(c3noc(-c4nccc5ccccc45)n3)CC2=O)cc1 (configuration not stated)	u	0%	u	1%	i	-26%	x	x	x
O=c1c2nc(-c3ccccc3)ccc2ncn1-c1ccccc1	u	3%[87.6 µM]	u	-2%[70.6 µM]	i	134%[87.6 µM]	x	x	x
CCOc1cccc(-c2nc(C(=O)NCc3ccccc3)cs2)c1	u	0%	u	u	i	14%	x	x	x
COc1cc(OC)cc(-c2onc(C)c2C(=O)NCCCOC(C)C)c1	-20%	12%	u	0%	i	2%	x	x	x
O=C(NCc1ccc(F)cc1)Nc1cccc(-c2ccc(N3CCOCC3)nn2)c1	u	9%	-24%	u	1.3µM*	12%	u	u	1.8µM*
CCn1cc(CN2C[C@@H](COc3ccccc3)[C@H](C(N)=O)C2)c(C)n1	0%	5%	-17%	4%	i	-7%	x	x	x
COCCNC(=O)c1ccc2c(c1)NC(C)(COc1ccc(OC)cc1)CO2 (configuration not stated)	u	16%[87.6 µM]	u	-19%[70.6 µM]	i	-6%[87.6 µM]	x	x	x
O=C(c1ccccc1F)N1CCCC1C(=O)N1CCCC1c1nc2ccncc2[nH]1 (configuration not stated)	-2%	-3%	-14%	x	x	1%	x	x	x
O=C(Nc1ccc(O)cc1)c1cccc(S(=O)(=O)N2CCOCC2)c1	x	4%	x	x	x	u	x	x	x
CC[C@H]1CN(C(=O)Nc2cccc(C(F)(F)F)c2)CC[C@H]1CC(=O)NCc1ccccc1	-19%	3%	-8%	-2%	i	1%	x	x	x
CC(C)(C)n1cc(-c2cc(C(=O)N3C[C@H]4CC[C@H]3C4)c3ccccc3n2)cn1	u	-12%	u	-10%	2.8µM*	23%	u	u	7µM*
SMILES	HEK293 tox	SNCA viab count	NIH3T3 tox	NPR1 antag	FLuc inh-1	SNCA expr inhib	FLuc SDR no ATP	FLuc SDR ATP	FLuc inh-2
N#Cc1c(-n2ncnc2-c2ccc(Br)cc2)sc2c1CCCCC2	x	-1%	x	x	x	70%	23%	21%	9.9µM*
Cc1cccc(NC(=O)Cn2c(C)cc3nc4n(c(=O)c32)CCCCC4)c1C	-13%	-22%	-28%	-3%	i	-6%	x	x	x
c1cn(C2CCSC2)c(-c2cc3n(n2)CCNC3)n1 (configuration not stated)	-6%	-11%	0%	0%	i	11%	x	x	x
O=C(NCC(F)F)C1CCCN(Cc2cccc(-c3ccc(F)cc3F)c2)C1 (configuration not stated)	u	-2%	u	x	x	-11%	x	x	x
CC1CCCN(c2ncnc3c2cnn3-c2cccc(Cl)c2)C1 (configuration not stated)	x	x	x	x	x	x	11µM*	u	0.79µM*
O=C(Nc1n[nH]c2cc(-c3ccccc3)ccc12)C1CC1	x	x	x	x	x	x	18%	11%	u
COc1ccc(-c2cnc(Nc3cccc(N[S+](C)(=O)[O-])c3)c3c2CCO3)cn1	89µM*	-6%[87.6 µM]	u	0%[70.6 µM]	14µM*	1%[87.6 µM]	16%[49.3 µM]	12%[49.3 µM]	u
Cc1ccc(C(=O)NC2CCCN(c3cc(-c4ccccc4)[nH]n3)C2)s1 (configuration not stated)	u	-15%	u	-11%	u	60%	x	x	x
COc1ccc(CCNC(=O)CC(c2cccc(OC)c2OC)c2c[nH]c3ccccc23)cc1OC (configuration not stated)	u	5%	u	-21%	i	2%	x	x	x
CC(=O)N1CCc2ccc(C(=O)NC3CCCCCC3)cc21	u	-3%	u	14µM*	0.35µM*	u	u	11µM*	6.2µM*
